In the supplement of paper PMC11732987, “Enantioselective OTUD7B fragment discovery through chemoproteomics screening and high-throughput optimisation” (Communications Chemistry, 2025):

What was measured:
Test in all cases: log2 ratio of Biotin-Ahx-Ub-VS probe labelling (fragment/DMSO); higher = less target engagement (more negative = stronger competition), active = hit call of the paper (q ≤ 0.05, log2 ratio ≤ -1)
Conditions in all cases: compound concentration: 200 uM; treatment time: 3 h
USP19 = biological target: T1, USP19 (UniProt O94966)
T1 sequence (whole entry): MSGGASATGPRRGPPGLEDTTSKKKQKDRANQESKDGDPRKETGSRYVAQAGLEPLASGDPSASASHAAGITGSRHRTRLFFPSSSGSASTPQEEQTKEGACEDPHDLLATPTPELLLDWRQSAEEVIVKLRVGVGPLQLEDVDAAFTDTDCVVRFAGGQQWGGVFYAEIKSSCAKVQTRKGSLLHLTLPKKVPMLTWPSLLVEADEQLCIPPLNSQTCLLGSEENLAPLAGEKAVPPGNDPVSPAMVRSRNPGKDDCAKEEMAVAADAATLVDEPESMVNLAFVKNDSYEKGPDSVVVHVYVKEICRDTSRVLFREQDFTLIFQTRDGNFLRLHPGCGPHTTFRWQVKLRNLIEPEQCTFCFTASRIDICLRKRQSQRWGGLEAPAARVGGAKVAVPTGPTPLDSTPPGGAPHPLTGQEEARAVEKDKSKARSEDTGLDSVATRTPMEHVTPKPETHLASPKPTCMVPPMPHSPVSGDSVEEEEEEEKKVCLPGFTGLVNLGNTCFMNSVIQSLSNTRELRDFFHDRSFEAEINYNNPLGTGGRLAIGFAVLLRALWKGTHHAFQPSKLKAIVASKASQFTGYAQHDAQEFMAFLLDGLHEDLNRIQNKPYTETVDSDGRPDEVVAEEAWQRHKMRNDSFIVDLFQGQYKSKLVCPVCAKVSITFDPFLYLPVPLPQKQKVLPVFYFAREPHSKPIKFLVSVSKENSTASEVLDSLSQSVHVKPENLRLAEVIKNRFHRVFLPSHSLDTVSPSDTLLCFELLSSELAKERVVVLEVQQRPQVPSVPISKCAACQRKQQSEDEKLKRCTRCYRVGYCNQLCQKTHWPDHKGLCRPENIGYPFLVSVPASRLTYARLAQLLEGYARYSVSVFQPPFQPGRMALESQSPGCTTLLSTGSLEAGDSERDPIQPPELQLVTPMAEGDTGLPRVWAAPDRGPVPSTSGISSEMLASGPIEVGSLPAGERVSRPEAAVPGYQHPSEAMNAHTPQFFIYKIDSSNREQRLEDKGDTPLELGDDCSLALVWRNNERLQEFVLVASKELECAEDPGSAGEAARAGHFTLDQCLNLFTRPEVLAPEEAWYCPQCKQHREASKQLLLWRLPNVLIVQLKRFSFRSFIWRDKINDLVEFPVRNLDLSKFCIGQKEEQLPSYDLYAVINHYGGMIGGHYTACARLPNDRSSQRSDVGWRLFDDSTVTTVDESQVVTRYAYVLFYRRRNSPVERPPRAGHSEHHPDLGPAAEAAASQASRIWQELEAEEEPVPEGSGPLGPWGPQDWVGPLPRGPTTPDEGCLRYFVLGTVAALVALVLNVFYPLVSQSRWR
Outline: (§1)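 HEK293T lysate in Tris/CHAPS/IGEPAL buffer with protease inhibitors (495 µg per sample) was given fragment at 200 µM or vehicle for 3 h, in triplicate. It then received Biotin-Ahx-Ub-VS at 0.5 µM final for 1 h. Labelled DUBs were NeutrAvidin-enriched, digested with LysC and trypsin, and run by diaPASEF LC-MS/MS. Values are average log2 fragment/vehicle ratios by unpaired t-test on global-median-normalised Spectronaut quantities of proteins with ≥2 unique peptides.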

USP22 = biological target: T2, USP22 (UniProt Q9UPT9)
T2 sequence (whole entry): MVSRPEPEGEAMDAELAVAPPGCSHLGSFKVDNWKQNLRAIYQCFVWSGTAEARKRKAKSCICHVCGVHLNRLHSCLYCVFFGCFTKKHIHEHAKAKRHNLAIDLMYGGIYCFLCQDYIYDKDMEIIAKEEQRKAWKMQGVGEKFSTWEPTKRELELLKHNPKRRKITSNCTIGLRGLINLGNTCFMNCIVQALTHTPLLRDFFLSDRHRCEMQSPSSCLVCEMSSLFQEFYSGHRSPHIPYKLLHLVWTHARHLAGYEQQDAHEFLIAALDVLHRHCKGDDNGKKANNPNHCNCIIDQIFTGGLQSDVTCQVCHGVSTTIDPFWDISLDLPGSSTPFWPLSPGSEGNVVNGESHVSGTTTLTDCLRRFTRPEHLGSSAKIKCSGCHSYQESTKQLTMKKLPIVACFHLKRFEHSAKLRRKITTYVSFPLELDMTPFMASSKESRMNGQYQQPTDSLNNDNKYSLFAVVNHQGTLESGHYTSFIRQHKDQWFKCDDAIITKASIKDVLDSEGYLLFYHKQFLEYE
Outline: as §1

USP24 = USP24 (UniProt Q9UPU5)
Sequence of USP24 (Q9UPU5 whole entry): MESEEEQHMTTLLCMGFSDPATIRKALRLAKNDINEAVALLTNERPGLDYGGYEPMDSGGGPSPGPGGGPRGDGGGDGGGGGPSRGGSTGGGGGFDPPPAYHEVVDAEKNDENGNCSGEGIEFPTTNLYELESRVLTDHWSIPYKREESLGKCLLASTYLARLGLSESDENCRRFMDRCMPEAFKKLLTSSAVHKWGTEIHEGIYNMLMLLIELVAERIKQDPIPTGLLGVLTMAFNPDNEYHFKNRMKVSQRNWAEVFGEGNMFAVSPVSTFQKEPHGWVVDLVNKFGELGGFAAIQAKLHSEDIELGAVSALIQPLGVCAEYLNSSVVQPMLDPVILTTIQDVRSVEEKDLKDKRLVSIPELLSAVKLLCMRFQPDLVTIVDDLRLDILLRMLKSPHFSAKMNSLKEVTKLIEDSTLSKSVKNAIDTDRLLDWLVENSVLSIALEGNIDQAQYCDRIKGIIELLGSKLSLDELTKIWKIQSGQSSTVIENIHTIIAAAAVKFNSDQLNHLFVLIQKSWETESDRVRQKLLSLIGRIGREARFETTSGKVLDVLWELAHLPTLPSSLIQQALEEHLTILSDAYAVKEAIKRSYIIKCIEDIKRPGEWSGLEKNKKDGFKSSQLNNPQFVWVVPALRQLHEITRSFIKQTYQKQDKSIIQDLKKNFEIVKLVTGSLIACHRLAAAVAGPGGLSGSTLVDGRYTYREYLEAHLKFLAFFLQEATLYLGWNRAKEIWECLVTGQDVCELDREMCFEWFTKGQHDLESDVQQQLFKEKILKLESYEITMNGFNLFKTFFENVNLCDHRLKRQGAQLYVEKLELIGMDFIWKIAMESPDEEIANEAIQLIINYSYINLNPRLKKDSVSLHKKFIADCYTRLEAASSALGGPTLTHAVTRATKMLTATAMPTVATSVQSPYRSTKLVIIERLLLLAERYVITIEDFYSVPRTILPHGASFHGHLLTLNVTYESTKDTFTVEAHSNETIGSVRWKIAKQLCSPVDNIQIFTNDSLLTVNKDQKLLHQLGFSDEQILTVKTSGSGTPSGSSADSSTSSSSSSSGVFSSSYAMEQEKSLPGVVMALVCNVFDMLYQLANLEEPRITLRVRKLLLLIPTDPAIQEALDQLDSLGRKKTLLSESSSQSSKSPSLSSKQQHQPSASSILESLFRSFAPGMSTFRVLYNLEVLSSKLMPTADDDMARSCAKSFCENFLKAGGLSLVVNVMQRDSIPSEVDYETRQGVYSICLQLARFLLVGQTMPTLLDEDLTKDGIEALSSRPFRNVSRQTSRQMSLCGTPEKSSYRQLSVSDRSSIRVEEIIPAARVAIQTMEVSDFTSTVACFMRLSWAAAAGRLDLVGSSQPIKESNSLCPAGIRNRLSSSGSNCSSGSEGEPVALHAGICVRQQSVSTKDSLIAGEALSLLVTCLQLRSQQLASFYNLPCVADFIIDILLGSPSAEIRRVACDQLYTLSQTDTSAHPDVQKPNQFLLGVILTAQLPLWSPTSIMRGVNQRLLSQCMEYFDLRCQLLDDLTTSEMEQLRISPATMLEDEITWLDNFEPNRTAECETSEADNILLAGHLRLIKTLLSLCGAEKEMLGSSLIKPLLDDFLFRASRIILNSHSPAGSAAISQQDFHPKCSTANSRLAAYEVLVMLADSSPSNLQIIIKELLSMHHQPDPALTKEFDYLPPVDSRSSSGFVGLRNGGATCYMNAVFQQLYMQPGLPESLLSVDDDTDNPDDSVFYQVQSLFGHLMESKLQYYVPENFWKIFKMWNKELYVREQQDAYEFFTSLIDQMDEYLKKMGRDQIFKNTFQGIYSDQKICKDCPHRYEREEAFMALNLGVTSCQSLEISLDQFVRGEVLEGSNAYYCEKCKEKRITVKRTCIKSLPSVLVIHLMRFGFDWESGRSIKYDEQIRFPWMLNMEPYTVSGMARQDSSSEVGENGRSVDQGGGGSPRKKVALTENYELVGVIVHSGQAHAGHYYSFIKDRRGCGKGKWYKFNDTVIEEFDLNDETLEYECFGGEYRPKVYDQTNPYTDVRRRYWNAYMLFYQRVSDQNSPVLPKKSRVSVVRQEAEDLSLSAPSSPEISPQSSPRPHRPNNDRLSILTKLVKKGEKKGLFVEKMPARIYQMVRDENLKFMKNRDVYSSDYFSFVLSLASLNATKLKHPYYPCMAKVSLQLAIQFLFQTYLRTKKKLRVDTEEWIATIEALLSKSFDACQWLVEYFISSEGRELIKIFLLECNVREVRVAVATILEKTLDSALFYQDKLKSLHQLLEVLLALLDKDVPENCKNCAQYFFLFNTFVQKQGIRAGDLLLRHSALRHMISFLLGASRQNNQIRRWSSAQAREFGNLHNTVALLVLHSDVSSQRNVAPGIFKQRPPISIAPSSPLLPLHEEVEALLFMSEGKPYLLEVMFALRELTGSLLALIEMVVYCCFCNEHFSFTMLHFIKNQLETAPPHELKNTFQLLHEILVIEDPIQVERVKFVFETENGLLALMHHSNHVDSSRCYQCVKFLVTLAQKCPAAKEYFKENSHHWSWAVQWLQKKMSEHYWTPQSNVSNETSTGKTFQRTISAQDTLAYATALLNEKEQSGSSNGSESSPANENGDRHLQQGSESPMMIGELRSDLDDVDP
Outline: as §1

USP25 = biological target: T3, USP25 (UniProt Q9UHP3)
T3 sequence (whole entry): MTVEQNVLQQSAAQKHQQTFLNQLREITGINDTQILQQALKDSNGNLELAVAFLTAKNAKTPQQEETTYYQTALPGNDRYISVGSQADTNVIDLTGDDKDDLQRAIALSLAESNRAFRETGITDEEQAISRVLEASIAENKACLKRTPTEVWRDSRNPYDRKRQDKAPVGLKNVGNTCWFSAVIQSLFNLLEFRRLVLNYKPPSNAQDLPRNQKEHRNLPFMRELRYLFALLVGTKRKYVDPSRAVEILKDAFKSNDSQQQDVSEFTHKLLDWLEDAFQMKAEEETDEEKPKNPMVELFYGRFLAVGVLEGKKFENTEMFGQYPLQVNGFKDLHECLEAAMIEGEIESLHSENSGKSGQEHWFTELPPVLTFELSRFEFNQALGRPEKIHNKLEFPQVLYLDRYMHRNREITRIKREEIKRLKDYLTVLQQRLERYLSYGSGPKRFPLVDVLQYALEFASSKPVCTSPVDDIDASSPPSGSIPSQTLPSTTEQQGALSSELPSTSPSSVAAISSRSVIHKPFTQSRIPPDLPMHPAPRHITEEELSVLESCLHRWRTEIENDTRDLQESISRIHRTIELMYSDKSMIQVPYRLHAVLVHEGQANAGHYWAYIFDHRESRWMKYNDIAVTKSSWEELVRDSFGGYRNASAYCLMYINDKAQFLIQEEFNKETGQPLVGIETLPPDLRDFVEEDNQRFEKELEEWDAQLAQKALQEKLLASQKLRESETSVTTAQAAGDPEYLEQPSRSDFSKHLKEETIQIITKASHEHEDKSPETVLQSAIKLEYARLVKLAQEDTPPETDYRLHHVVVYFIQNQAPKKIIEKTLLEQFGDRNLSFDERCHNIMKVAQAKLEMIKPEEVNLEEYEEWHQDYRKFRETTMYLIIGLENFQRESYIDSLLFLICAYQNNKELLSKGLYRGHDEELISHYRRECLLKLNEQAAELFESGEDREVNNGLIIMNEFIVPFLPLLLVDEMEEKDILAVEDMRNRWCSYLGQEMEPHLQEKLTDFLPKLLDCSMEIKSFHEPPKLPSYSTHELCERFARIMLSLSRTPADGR
Outline: as §1

USP28 = biological target: T4, USP28 (UniProt Q96RU2)
T4 sequence (whole entry): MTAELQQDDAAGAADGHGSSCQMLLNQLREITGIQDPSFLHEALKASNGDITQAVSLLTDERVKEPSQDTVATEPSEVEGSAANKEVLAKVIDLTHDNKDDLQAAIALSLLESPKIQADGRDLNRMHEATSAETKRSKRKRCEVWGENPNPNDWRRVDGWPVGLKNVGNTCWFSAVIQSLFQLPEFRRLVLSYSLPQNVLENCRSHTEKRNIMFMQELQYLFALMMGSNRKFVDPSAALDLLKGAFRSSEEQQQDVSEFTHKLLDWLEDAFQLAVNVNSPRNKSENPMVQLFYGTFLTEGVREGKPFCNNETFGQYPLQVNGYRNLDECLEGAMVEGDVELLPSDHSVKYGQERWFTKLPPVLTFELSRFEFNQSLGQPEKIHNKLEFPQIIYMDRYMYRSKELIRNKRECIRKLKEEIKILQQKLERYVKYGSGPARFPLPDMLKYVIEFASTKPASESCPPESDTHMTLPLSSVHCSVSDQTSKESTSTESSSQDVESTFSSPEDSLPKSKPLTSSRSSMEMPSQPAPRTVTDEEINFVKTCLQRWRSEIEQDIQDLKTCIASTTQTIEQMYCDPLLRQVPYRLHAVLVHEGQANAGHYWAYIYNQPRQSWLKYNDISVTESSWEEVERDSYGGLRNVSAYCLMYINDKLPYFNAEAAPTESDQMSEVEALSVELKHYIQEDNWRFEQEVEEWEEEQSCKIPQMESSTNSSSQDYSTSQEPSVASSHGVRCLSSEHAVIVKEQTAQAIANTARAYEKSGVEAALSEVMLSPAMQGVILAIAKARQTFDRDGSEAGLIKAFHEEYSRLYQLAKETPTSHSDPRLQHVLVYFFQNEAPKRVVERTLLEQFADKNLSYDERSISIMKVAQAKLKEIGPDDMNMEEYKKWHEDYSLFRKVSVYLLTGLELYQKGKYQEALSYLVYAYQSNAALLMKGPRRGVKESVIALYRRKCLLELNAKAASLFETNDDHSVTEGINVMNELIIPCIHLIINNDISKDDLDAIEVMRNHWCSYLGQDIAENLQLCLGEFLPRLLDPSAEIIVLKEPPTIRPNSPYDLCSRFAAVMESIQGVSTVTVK
Outline: as §1

Measured: log2 ratio of Biotin-Ahx-Ub-VS probe labelling

O=C(CCl)N1CCC(c2nc3ccccc3o2)CC1
inactive: USP19 -0.537 | USP22 -0.0192 | USP24 -0.503 | USP25 -0.466 | USP28 -0.736
